Experimental data as given in ChEMBL document CHEMBL3433997, “St. Jude Leishmania screening dataset” (2016).

target: Solute carrier family 2, facilitated glucose transporter member 1 (Homo sapiens) (UniProt P11166); test: ST_JUDE_LEISH: Cytotoxicity at 2uM final concentration against transgenic Leishmania Mexicana promastigotes LmGLUT1 that are glucose transport deficient and complemented with the human glucose transporter GLUT1. Activity is measured by DNA content using SYBR green in vitro; assay type: functional
Sequence (P11166 whole entry): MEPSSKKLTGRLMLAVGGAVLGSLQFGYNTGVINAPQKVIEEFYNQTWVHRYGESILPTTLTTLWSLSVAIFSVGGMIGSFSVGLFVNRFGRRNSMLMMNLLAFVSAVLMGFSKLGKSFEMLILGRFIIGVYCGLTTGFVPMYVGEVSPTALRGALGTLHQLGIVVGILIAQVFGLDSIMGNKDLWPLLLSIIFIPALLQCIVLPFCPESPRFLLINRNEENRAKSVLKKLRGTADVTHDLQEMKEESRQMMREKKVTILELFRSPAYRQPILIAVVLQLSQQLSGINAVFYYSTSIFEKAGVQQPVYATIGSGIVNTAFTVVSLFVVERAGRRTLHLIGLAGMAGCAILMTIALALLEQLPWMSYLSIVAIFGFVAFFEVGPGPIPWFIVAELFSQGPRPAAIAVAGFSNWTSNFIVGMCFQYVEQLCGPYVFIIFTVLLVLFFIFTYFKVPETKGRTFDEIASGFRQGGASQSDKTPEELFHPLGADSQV

SMILES | inhibition
O=C(C=Cc1ccc(Cl)c(Cl)c1)NCCCCCN1CCC(CCCNS(=O)(=O)c2ccc(Br)cc2)CC1 | 3.69%
COc1cccc(Nc2nc(Nc3cccc(C#N)c3)cc(C(F)(F)F)n2)c1 | 6.5%
CC(C)(C)c1ccc(-c2cc3c(ccc4nc(N)nc(N)c43)[nH]2)cc1 | 1.02%
COc1ccccc1C1CCN(C2CCC(NC(=O)c3cc4cc(C(C)C)ccc4[nH]3)CC2)CC1 (stereo not given) | -0.19%
CC[C@H](C)CNC(=O)c1cccc(-c2cccc(CN3CCC(N4CCCC4)CC3)c2)n1 | -2.59%
CN1CCN(c2cc(-c3ccncc3)nc(-c3cccnc3)n2)CC1 | 5.17%
NC1=Nc2ccc(Cl)cc2C1(O)c1ccccc1 (stereo not given) | 1.25%
Cc1ccccc1C1CCN(C2CCC(NC(=O)/C=C/c3cccc(F)c3F)CC2)CC1 (stereo not given) | 5.69%
CCN(CC)c1nc(Nc2cc(C)ccc2C)nc(Nc2ccccc2O)n1 | 4.16%
Cc1nc2nc(N)nc(N)c2c(C)c1Cc1ccc([N+](=O)[O-])cc1 | 5.73%

target: Hexose transporter 1 (Plasmodium falciparum) (UniProt O97467); test: ST_JUDE_LEISH: Cytotoxicity at 2uM final concentration against transgenic Leishmania Mexicana promastigotes LmPfHT that are glucose transport deficient and complemented with the Plasmodium falciparum hexose transporter. Activity is measured by DNA content using SYBR green in vitro; assay type: functional

SMILES | inhibition
COC(=O)c1cccc(N2CCN(CCCNC(=O)/C(=C/C=C/c3cc4cc(Cl)c(Cl)cc4[nH]3)OC)CC2)c1 | 0.95%
Cc1noc(-c2ccc(NC[C@@H](C)NC[C@H](O)c3cccc(Cl)c3)cc2)n1 | 3.1%
COc1ccc(-c2cc(C(=O)N[C@@H](CC3CCCCC3)C(=O)NCCN3CCCCC3)ccc2O)cc1 | -0.56%
O=C(CCCCCNC(=O)c1ccc(O)c(-c2cccc(C(F)(F)F)c2)c1)NCCN1CCCCC1 | 4.36%
Nc1cccc(CNCc2cccc(-c3ccc(-c4nc5cc(C(F)(F)F)ccc5[nH]4)cc3)c2)c1 | 6.83%
CCCCOC(=O)C1=C(C)NC2=C(C(=O)CCC2)C1c1ccc(OC)c(Br)c1 (stereo not given) | -0.81%
COc1ccc2c(=O)c(I)c(C)[nH]c2c1 | -1.12%
N=C(N)NCCCC(=O)NCC(N)=O | 8.67%
COc1ccc2ncc(Cl)c([C@@H](O)CN3CCC(NCc4cc5c(cn4)OCCO5)CC3)c2c1 | 10.5%
CN(C)c1ccc(NC(=O)Nc2ccnc3ccccc23)cc1Br | 8.16%
CC(C)(C)c1ccc(-c2ccccc2CNC(=O)c2cccc(O)c2)cc1 | 6.5%
CC(=O)c1cccc2cc(C(=O)NC3CCC(CCN4CCc5ccc(C#N)cc5C4)CC3)[nH]c12 (stereo not given) | 2%
CC(CCCCOCCc1ccccc1)NCC(O)c1cc(Cl)c(N)c(Cl)c1 (stereo not given) | 0.7%
CS(=O)(=O)CCNCc1cc(-c2cc3ncnc(Nc4ccc(OCc5cccc(F)c5)c(Cl)c4)c3s2)cs1 | 6.19%
Cc1cc(N[C@@H](CC(C)C)C(=O)NCCOc2ccccc2)nc(Nc2ccccc2)n1 | 2.42%
COc1ccccc1NC(=S)N/N=C/c1ccc(O)cc1O | 6.07%
Nc1nc2c(ncn2COC2COP(=O)(O)OC2)c(=O)[nH]1 (stereo not given) | 12%
Cc1nn(-c2ccccc2)nc1C(=O)N(Cc1ccc(-c2ccc(CNCCc3ccc(S(C)(=O)=O)cc3)cn2)cc1)C1CC1 | 3.85%
CC(CN1CCN(C)CC1)C(=O)Nc1ccc(-c2ccc(-c3nc4cc(C(F)(F)F)ccc4[nH]3)cc2)cc1 (stereo not given) | 4.86%
Cc1nnc(-c2ccc3ccccc3c2)c2cn(-c3cccc([N+](=O)[O-])c3)nc12 | 3.95%

SMILES | inhibition
Cc1[nH]c2ccc(-c3ccccc3)cc2c(=O)c1Br | 4.13%
CN1CCC(NCc2ccc(-c3cccc(S(=O)(=O)NCC4CCCO4)c3)cc2)CC1 (stereo not given) | 3.18%
CC(C)[C@H](NC(=O)c1ccc(O)c(-c2ccc(Cl)c(Cl)c2)c1)C(=O)NCCN(C)C | 0.6%
Cc1[nH]c(C)c(-c2ccc(-c3ccccc3Cl)nc2)c(=O)c1Br | 1.48%
COc1ccc2c(NN=Cc3cccc(C)n3)ccnc2c1 | 5.22%
CCN(C)c1cc(C(=O)N[C@@H](Cc2ccccc2)[C@H](O)CNC(C)(C)c2cccc(OC)c2)cc(N2CCCC2=O)c1 | 0.79%
O=C(/C=C/c1ccc(Cl)c(Cl)c1)NCCCCCN1CCC(NC(=O)Nc2cc(Cl)nc(Cl)c2)CC1 | -0.18%
Cn1cc(CN2CCCC(COC(c3ccccc3)c3ccccc3)C2)cn1 (stereo not given) | 2.93%
COc1ccc2nccc([C@@H](O)CN3CCC(NS(=O)(=O)c4cc5c(cc4Cl)SCC(=O)N5)CC3)c2c1 | 1.6%
CN1CCN(Cc2cccc(-c3ccc4c(Nc5ccc(Oc6ccccc6)cc5)ccnc4c3)c2)CC1 | 17%
O=C(C=Cc1ccc(Cl)c(Cl)c1)NCCCCCN1CCC(CCCNS(=O)(=O)c2ccc(Br)cc2)CC1 | -0.68%
COc1cccc(Nc2nc(Nc3cccc(C#N)c3)cc(C(F)(F)F)n2)c1 | 6.64%
CC(C)(C)c1ccc(-c2cc3c(ccc4nc(N)nc(N)c43)[nH]2)cc1 | 1.64%
COc1ccccc1C1CCN(C2CCC(NC(=O)c3cc4cc(C(C)C)ccc4[nH]3)CC2)CC1 (stereo not given) | 0.03%
CC[C@H](C)CNC(=O)c1cccc(-c2cccc(CN3CCC(N4CCCC4)CC3)c2)n1 | -0.05%
CN1CCN(c2cc(-c3ccncc3)nc(-c3cccnc3)n2)CC1 | 3.27%
NC1=Nc2ccc(Cl)cc2C1(O)c1ccccc1 (stereo not given) | 1.33%
Cc1ccccc1C1CCN(C2CCC(NC(=O)/C=C/c3cccc(F)c3F)CC2)CC1 (stereo not given) | 4.6%
CCN(CC)c1nc(Nc2cc(C)ccc2C)nc(Nc2ccccc2O)n1 | 5.53%
Cc1nc2nc(N)nc(N)c2c(C)c1Cc1ccc([N+](=O)[O-])cc1 | 3.25%
